Compound activity from PubChem BioAssay.
A selection: hits, their analogues and other compounds. The true share with any hit is near 2.3%.
POLK inh – qHTS for Inhibitors of Polymerase Kappa; Potency, µM (highest dose often 107 µM), inactives show top-dose activity, negative = inhibition, most hits filed as inhibitors; 0.53% of 400,000 active; purified Pol kappa, fluorescent DNA synthesis assay, 10 min; note: % is set by controls: 0 for no effect and ±100 for the full control effect
Target sequence (Q9UBT6 whole entry, looked up): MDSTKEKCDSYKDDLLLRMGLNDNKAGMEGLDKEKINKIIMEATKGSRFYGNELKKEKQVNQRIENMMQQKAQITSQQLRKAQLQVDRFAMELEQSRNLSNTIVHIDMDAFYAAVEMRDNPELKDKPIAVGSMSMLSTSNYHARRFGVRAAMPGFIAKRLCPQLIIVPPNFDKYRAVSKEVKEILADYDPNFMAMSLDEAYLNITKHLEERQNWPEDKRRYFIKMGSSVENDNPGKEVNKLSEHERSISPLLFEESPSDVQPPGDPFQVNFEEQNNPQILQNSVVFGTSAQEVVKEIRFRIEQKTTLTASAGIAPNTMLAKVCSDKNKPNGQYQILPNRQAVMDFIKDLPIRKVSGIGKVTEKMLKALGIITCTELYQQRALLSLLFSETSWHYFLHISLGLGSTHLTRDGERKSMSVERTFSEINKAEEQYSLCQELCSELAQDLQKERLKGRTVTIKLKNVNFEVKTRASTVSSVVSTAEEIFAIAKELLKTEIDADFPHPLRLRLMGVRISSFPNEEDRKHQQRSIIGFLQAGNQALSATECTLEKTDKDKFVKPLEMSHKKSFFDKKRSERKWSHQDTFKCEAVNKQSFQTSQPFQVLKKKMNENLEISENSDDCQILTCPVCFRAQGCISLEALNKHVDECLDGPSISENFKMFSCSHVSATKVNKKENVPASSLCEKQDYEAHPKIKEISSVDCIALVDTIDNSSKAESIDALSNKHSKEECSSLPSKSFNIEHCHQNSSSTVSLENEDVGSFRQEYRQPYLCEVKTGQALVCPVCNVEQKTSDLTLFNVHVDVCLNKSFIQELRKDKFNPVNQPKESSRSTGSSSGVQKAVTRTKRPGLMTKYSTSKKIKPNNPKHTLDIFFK
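Kinetic fluorescence screen: compound preincubated 15 min RT with 10 nM enzyme; 50 nM substrate (final) initiates; reads at 0/10 min.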
POLB inh – qHTS Assay for Inhibitors of DNA Polymerase Beta | P06746 | Pol beta primer extension/strand displacement, fluorescence kinetic | Potency, µM (series often up to 114 µM), for the others: at the highest dose activity change, negative = inhibition, usual class: inhibitors | 1.3% of 340,000 active; note: % is set by controls: 0 for no effect and ±100 for the full control effect
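Preincubation: enzyme (10 nM) with compound, 15 min, RT. Reaction: substrate added to 50 nM final. Reads: 0 and 10 min. Analysis: normalized, Hill fit.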
WRN helicase inh – qHTS for Inhibitors of WRN Helicase | Bifunctional 3'-5' exonuclease/ATP-dependent helicase WRN (Homo sapiens), Q14191 | WRN helicase unwinding, fluorescent forked duplex, kinetic | Potency, µM (doses to about 114 µM), without a hit: at the highest dose activity change, negative = inhibition, actives largely listed as inhibitors | 0.46% of 360,000 active | AID 651768, 2012; note: % is set by controls: 0 for no effect and ±100 for the full control effect; nearly all actives have a fitted effect of over 55% in size
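WRN at 20 nM final was preincubated with compound for 15 min at room temperature; reaction started with 100 nM forked duplex oligonucleotide carrying fluorophore and quencher plus 2 mM ATP (final). Unwinding followed kinetically by red fluorescence (ex 525/em 598 nm).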
POLI inh – qHTS for Inhibitors of Polymerase Iota; DNA polymerase iota (Homo sapiens), Q9UNA4; Pol iota fluorescent replication assay, 10 min; Potency, µM (doses to about 115 µM), for the others: at the top dose activity, negative = inhibition, usual class: inhibitors; 1% of 390,000 active; AID 588590, 2011
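Fluorescent replication assay read twice, at 0 min and 10 min after adding 50 nM (final) substrate. Enzyme (10 nM) and compounds were first incubated 15 min at room temperature; enzyme-free buffer wells were negative controls.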
POLH inh – qHTS for Inhibitors of Polymerase Eta | DNA polymerase eta (Homo sapiens), Q9Y253 | recombinant Pol eta, fluorescent DNA replication assay | Potency, µM (series often up to 114 µM), for inactives: top-dose activity change, negative = inhibition, hits mostly inhibitors | 1.2% of 390,000 active | AID 588591, 2011; note: % is set by controls: 0 for no effect and ±100 for the full control effect
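Fluorescent replication assay: 50 nM final substrate added after a 15 min room-temperature compound preincubation with 10 nM enzyme. Signal taken at 0 min and again at 10 min.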
An asterisk follows results filed as active; ? = inconclusive; . = no result given; ! = not active in a repeat; [ ] = another dose, or the depositor's remark. Calls come from the whole dose curve; as a rule, active = well fitted curve in the direction sought with a large enough effect; inconclusive = small, poorly fitted or top-dose-only effect, or another doubt; inactive = no such curve, though single readings can be large; an effect the other way counts as inactive or inconclusive. Potency is the fitted concentration of half-maximal effect.

SMILES	POLK inh	POLB inh	WRN helicase inh	POLI inh	POLH inh
Cc1cc(/C=C2\SC(=S)NC2=O)c(C)n1-c1ccccc1	?	?	-29%	?	50µM*
CCOC(=O)c1c(C)sc(-c2c(-c3ccc4c(c3)OCCO4)[nH]c3c2c(=O)[nH]c(=O)n3C)c1O	-10%	?	.	-24%	?
COc1ccc2nc(SCC(=O)Nc3ccccc3)[nH]c2c1	-11%	28µM*	0%	-15%	-15%
Cc1ccc(-c2cc(C(=O)Nc3ccccc3C(N)=O)c3ccccc3n2)o1	-20%	.	?	?	50µM*
CN(C)c1ccc(/C=C/c2ccnc3ccc(-c4ccccc4)cc23)cc1	-1%	.	.	-11%	.
O=C1CSC2(C(=O)N(Cc3ccccc3F)c3ccccc32)N1c1cccc(C(F)(F)F)c1 (stereo unspecified)	-7%	0%	.	-20%	-11%
C=C[C@@]1(C)CC(=O)[C@]2(O)[C@@]3(C)[C@H](O)CCC(C)(C)[C@@H]3[C@H](O)[C@H](OC(C)=O)[C@@]2(C)O1	15%[60.1 µM]	.	.	.	.
CC(/C=N/NC(=O)c1cccc(F)c1)=C\c1ccccc1	-18%	18µM*	-1%	1%	-8%
N#Cc1c(-c2cccnc2)c2c([nH]c1=S)CCCC2	2%	35%	-31%	?	-7%
CCCCNc1cc(N2CCN(C3CCCCC3)CC2)c2noc3c2c1C(=O)c1ccccc1-3	-8%	-7%	.	33%	-5%
COc1cccc2nccc(/C=C/c3ccc(N(C)C)cc3)c12	-20%	.	.	?	.
COc1ccc(CNC(=O)c2cccn2-c2nnc(N3CCCC3)s2)c(OC)c1	-17%	-18%	.	14%	-4%
O=C(O)COc1ccc(/C=C/c2ccc3cccc([N+](=O)[O-])c3n2)cc1	?	1%	-27%[57.1 µM]	?	20µM*
Nn1cc(Br)c(=O)[nH]c1=O	6%[19.4 µM]	.	.	.	.
COc1ccc(CCNC(=O)CSc2ccsc2[N+](=O)[O-])cc1OC	-3%[60.1 µM]	?	-4%	-8%	-8%
CC1(C)CC(=O)C(C(=O)/C=C/NCCc2ccccc2)C(=O)C1	-5%	-4%	-17%	11%	-8%
CCOc1cc(NC(=O)c2ccco2)c(OCC)cc1NC(=O)Cc1ccc(OC)c(OC)c1	-2%	-8%	1%[11.6 µM]	50µM*	9%
CCC(CN(C)C)Oc1cc(NCc2ccccc2)c2ncn(C(C)C)c2c1 (stereo unspecified)	-12%	.	3%	14µM*	-17%
COCN(C#N)c1nc(N(C)C)nc(N(C)C)n1	-4%	-1%	7%	95%	-21%
Cn1cnnc1SCC(=O)N1N=C2/C(=C/c3ccco3)CCCC2C1c1ccco1 (stereo unspecified)	5%	1%	-3%	?	-9%
CC(=O)Nc1nonc1-c1nc2ccccc2n1CC1CC1	-5%	6%	-6%	-4%	10%
O=C(COc1ccccc1)Nc1sc2c(c1C(=O)NCc1cccnc1)CCCC2	-13%	35µM*	-28%[57.1 µM]	?	?
C#CCOCCOCCOCCNc1nc(N2CCN(C(=O)CCCCCCCCCCNC(=O)[C@@H](CCC(=O)O)n3cc(CCCCCN)nn3)CC2)nc(N2CCN(C(=O)CCCCCCCCCCNC(=O)[C@H](CCCCN)n3cc(C[C@@H](C)CC)nn3)CC2)n1	16%	.	-8%	3%	89µM*
O=C(NCCc1cn2ccccc2n1)c1cc(COc2ccc3ncccc3c2)on1	-23%	40µM*	-4%	36%	-10%
O=C1CCCC2=C1C1O[C@](c3ccsc3)(Cc3c1ccc1ccccc31)O2	.	4µM*	.	.	.
SMILES	POLK inh	POLB inh	WRN helicase inh	POLI inh	POLH inh
CCOc1ccc(N=Cc2c(C)[nH]n(-c3nc4ccccc4[nH]3)c2=O)cc1	?	22µM*	?	5%	16µM*
CN(C)c1ccc(/C=C/c2ccnc3c(Cl)cccc23)cc1	-33%	.	.	-10%	.
O=C(Cl)COCc1ccccc1	4%[60.1 µM]	.	.	.	.
Cc1cccc(OCc2nc(CC(=O)Nc3ccc(Cl)cc3)cs2)c1	-3%	-2%	.	24%	6%
COc1ccc(N2CCN(C(=O)Cc3c(C(=O)O)c(C)cn3C)CC2)cc1	-6%[60.1 µM]	28%	.	-12%	-13%
CCC(c1ccc(O)c(O)c1)C(CC)c1ccc(O)c(O)c1 (stereo unspecified)	50µM*	.	?	18µM*	79µM*
O=c1c2c3nc4ccccc4nc3n(Cc3ccccc3)c2ncn1Cc1ccco1	?	28µM*	?	?	18µM*
Cc1cc(C)c2c(N)c(C(=O)Nc3nccs3)sc2n1	-21%	40µM*	-33%	5%	?
O=C(O)C1C2C=CC(C2)C1C(=O)NCc1ccco1 (stereo unspecified)	?	-2%	-9%	-9%	50µM*
O=C(O)Cn1c(CCS(=O)(=O)c2ccc(Br)cc2)nc2ccccc21	-36%	14µM*	?	74%	20µM*
CN1CCc2cccc3c2C1Cc1ccc(O)c(O)c1-3 (stereo unspecified)	1%[60.1 µM]	-12%[57.1 µM]	-1%	14µM*!	-2%[57.1 µM]
Nc1nonc1C(=O)N/N=C/c1ccc(-c2cccc(C(=O)O)c2)o1	.	18µM*	.	.	.
CC(=O)/C=C/c1ccc2c(c1)S(=O)(=O)N(C1CCCC1)[C@H]2CC(C)=O	-41%	.	.	?	.
O=C(O)/C(CC(=O)c1ccc(Cl)cc1)=N/Nc1ccc([N+](=O)[O-])cc1[N+](=O)[O-]	?	?	-14%[11.6 µM]	?	89µM*
